HCMV inh – inhibitors of human cytomegalovirus; HFF cells, HCMV-luciferase reporter, 72 h; stronger effect = lower value; actives 4.5% (n = 410,000); activity change, negative = inhibition, % at 57.5 µM; in the data active = activity change below about -60%; inconclusive = no clear call, values can overlap the other calls; inactive = above about -39%
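Screen run at 2 compound doses on HFFs infected with reporter HCMV, MOI 1 PFU/cell. Luciferase activity from cell lysates at 72 h post infection gave inhibition relative to buffer-only and Salinomycin wells.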
Lassa entry inh – Lassa virus entry inhibition. Potency, µM (top dose mostly 37.9 µM), for inactives: at the top dose activity change, negative = inhibition, actives largely listed as inhibitors. actives 1.2% (n = 300,000). Lassa virus pseudotype entry inhibition, cell reporter; calls by dose curve; tested in HEK293 cells; note: potency is the fitted concentration of half-maximal effect; nearly all actives have a fitted effect of over 50% in size
VACV Venus inh – vaccinia inhibition (Venus reporter). Vaccinia virus Venus reporter expression, fluorescence. Potency, µM (top dose mostly 36.5 µM), for the others: at the highest dose activity change, negative = inhibition, most hits filed as inhibitors. actives 0.46% (n = 330,000). AID 720580; calls by dose curve; tested in A549 cells; note: potency is the fitted concentration of half-maximal effect; nearly all actives have a fitted effect of over 30% in size
Vaccinia mCherry – vaccinia inhibition (mCherry reporter) | Vaccinia virus mCherry reporter infection, fluorescence | Potency, µM (doses to about 36.5 µM), for inactives: at the top dose activity change, negative = inhibition, usual class: inhibitors | actives 0.63% (n = 310,000) | AID 720579; calls by dose curve; tested in A549 cells; note: potency is the fitted concentration of half-maximal effect; nearly all actives have a fitted effect of over 35% in size
HCV inhibitor – inhibitors of hepatitis C virus infection; AID 651820; Potency, µM (highest dose often 41.8 µM), inactives show top-dose activity change, negative = inhibition, actives largely listed as inhibitors; actives 3.4% (n = 340,000); Huh7.5.1 HCVcc-Cre infection, luciferase reporter, 44 h; active = well fitted inhibition curve with a large enough effect; inconclusive = small, poorly fitted or top-dose-only effect, or another doubt; inactive = no such curve, though single readings can be large or run the other way; note: potency is the fitted concentration of half-maximal effect
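Infectious HCV cell culture screen: compound-treated cells (1,000/well, pre-plated 4 h) are infected with HCVcc-Cre at roughly 0.5 moi and grown 44 h. Infection is quantified by luciferase signal after 15 min substrate incubation at room temperature.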
MARV entry inh – inhibitors of Marburg virus binding or cell entry | Marburg virus pseudotyped entry inhibition, cell reporter | Potency, µM (top dose mostly 37.8 µM), for the others: top-dose activity change, negative = inhibition, hits mostly inhibitors | actives 1.8% (n = 300,000) | AID 540276; calls by dose curve; tested in HEK293 cells; note: potency is the fitted concentration of half-maximal effect
Numbers without * were called inactive; [ ] = remark or other dose. Compounds with a hit are over-represented: about 7.8% of the library has one in this group of screens. % is set by controls: 0 for no effect and ±100 for the full control effect.

`CC1(C)NC(=O)N(CCCOc2ccc(Br)cc2Cl)C1=O` gave HCMV inh 20, Lassa entry inh 88%[14.3 µM], VACV Venus inh -19%, Vaccinia mCherry -9%, HCV inhibitor inconclusive and MARV entry inh -8%.
For O=C(NCC1CCC2(CCN(Cc3ccc4ncccc4c3)CC2)O1)C1CCCO1 (centres undefined) the results were VACV Venus inh -13% and Vaccinia mCherry inactive.
Screening CCc1ccc(NC(=O)Cn2c(=O)n(CCC(=O)NCCc3ccc(OC)c(OC)c3)c(=O)c3ccccc32)cc1 returned HCMV inh -1, Lassa entry inh -3%[46.1 µM], VACV Venus inh 17%, Vaccinia mCherry 27% and MARV entry inh 7%[46.1 µM].
For Cc1nc2c(-c3ccccc3)c[nH]n2c(=O)c1Cc1ccccc1 the results were HCMV inh -99*, Lassa entry inh inconclusive, VACV Venus inh -21%, Vaccinia mCherry inactive, HCV inhibitor inconclusive and MARV entry inh 9.2µM*.
Screening CCOC(=O)c1sc(NC(=O)c2ccco2)c(C#N)c1C returned HCMV inh -2, Lassa entry inh 0%, VACV Venus inh -5%, Vaccinia mCherry -12%, HCV inhibitor 32% and MARV entry inh -2%.
`N#CC1=C(SCC(=O)NC2CC2)NC(=O)C(C#N)C12CCCCC2` (centres undefined) gave HCMV inh -8, Lassa entry inh 10%, VACV Venus inh -4%, Vaccinia mCherry inactive, HCV inhibitor 16% and MARV entry inh 21%.
`CCc1ccc(C2c3c(oc4ccc(F)cc4c3=O)C(=O)N2c2nc(C)c(C(=O)OC)s2)cc1` (centres undefined) gave HCMV inh -5, Lassa entry inh -2%[46.1 µM], VACV Venus inh -3%, Vaccinia mCherry -8% and MARV entry inh 16%[46.1 µM].
For Cc1ccc(/C=N/Nc2cc(C)nc(N3CCOCC3)n2)cc1 the results were HCMV inh -7, Lassa entry inh 14%, VACV Venus inh -14%, Vaccinia mCherry inactive, HCV inhibitor -30% and MARV entry inh inconclusive.
CCN(CC)S(=O)(=O)c1cc([N+](=O)[O-])ccc1NNC(=O)Nc1ccc(Cl)c(Cl)c1 was read as HCMV inh -93*, Lassa entry inh -8%, VACV Venus inh 16µM*, Vaccinia mCherry inconclusive, HCV inhibitor inconclusive and MARV entry inh inconclusive.
For Cc1ccc2c(c1)C(=O)C(=O)N2CC1COc2ccccc2O1 (centres undefined) the results were HCMV inh -67*, Lassa entry inh -22%[46.1 µM], VACV Venus inh -16%, Vaccinia mCherry -14%, HCV inhibitor -17% and MARV entry inh inconclusive.
Screening O=C(CCc1ccccc1)N1CCc2c([nH]c3ccccc23)C1c1ccc(Cl)cc1 (centres undefined) returned HCMV inh -68*, Lassa entry inh inconclusive, VACV Venus inh 3% and Vaccinia mCherry -8%.
`CN1CCN(c2ccc(C(CC(N)=O)NC(=O)c3ccccc3)cc2[N+](=O)[O-])CC1` (centres undefined) gave HCMV inh -62*, VACV Venus inh -4%, Vaccinia mCherry -2% and HCV inhibitor 16%.
For CCOc1ccccc1N1CC(O)=C(c2nc3ccccc3s2)C1=N the results were HCMV inh -8, Lassa entry inh inconclusive, VACV Venus inh inconclusive, Vaccinia mCherry -12%, HCV inhibitor inconclusive and MARV entry inh 5.8µM*.
COc1ccc(CNS(=O)(=O)c2ccc(N3CCCCS3(=O)=O)cc2)cc1 was read as HCMV inh -36, Lassa entry inh -18%[46.1 µM], VACV Venus inh -25% and Vaccinia mCherry -24%.
For O=C(O)c1cccc(N2CCCCS2(=O)=O)c1 the results were HCMV inh -100*, Lassa entry inh 7%, VACV Venus inh -2%, Vaccinia mCherry -6%, HCV inhibitor 12% and MARV entry inh -1%.
`COc1cc2c(cc1OC)C(C)N(C(=S)NC(=O)c1ccccc1)CC2` (centres undefined) gave HCMV inh -61*, Lassa entry inh -15%, VACV Venus inh -12%, Vaccinia mCherry -23%, HCV inhibitor inconclusive and MARV entry inh -3%[46.1 µM].
CS(=O)(=O)Nc1cccc(C2=NN(C(=O)CCC(=O)O)C(c3cccs3)C2)c1 (centres undefined) was read as HCMV inh -16 and HCV inhibitor 19%.
`Cc1ccc(Cn2nc(C)c(C(=O)NCC(c3cccs3)N3CCOCC3)c2Cl)cc1` (centres undefined) gave HCMV inh inconclusive, Lassa entry inh 13µM*, VACV Venus inh -14%, Vaccinia mCherry inactive, HCV inhibitor 4% and MARV entry inh -13%.

High-throughput results from PubChem BioAssay.
